# Test results published in ChEMBL document CHEMBL5606460, “ASAP - DENV-2 NS2B-NS3 protease fluorescence single point” (2024).
# About 110 (5.5%) of roughly 2,000 compounds showed an effect of 50% or more. The sample holds strong results, similar compounds and a random draw of the others, so the mix is not that of the screen.
# Biological target: Genome polyprotein (dengue virus type 2) (UniProt P29990)
# [1] = Thailand/16681/1984, Concentration 25.0 uM, Number of replicates 1.0
structure (smiles),measurement,setting,value
Cc1cc(NS(=O)(=O)c2ccc(Oc3ccccc3Cl)cc2)c(C(=O)NCC(F)(F)F)cc1F,inhibition,"Thailand/16681/1984, Concentration 49.5 uM, Number of replicates 2.0, Standard deviation 0.004288863304468577 %",80.7%
same,inhibition,"Thailand/16681/1984, Concentration 99.01 uM, Number of replicates 2.0, Standard deviation 0.05387243894141284 %",85%
same,inhibition,"Thailand/16681/1984, Concentration 198.0 uM, Number of replicates 2.0, Standard deviation 0.06674981844803736 %",82.2%
CNC(=O)c1cc(Cl)c(OC)cc1NS(=O)(=O)c1ccc(Oc2ccccc2Cl)cc1,inhibition,"Thailand/16681/1984, Concentration 49.5 uM, Number of replicates 2.0, Standard deviation 1.7443589304782063 %",79.2%
same,inhibition,"Thailand/16681/1984, Concentration 99.01 uM, Number of replicates 2.0, Standard deviation 0.14348540542006383 %",98.5%
same,inhibition,"Thailand/16681/1984, Concentration 198.0 uM, Number of replicates 2.0, Standard deviation 0.05118043543332502 %",99.3%
CNC(=O)c1cc(Cl)c(F)cc1NS(=O)(=O)c1ccc(Oc2ccccc2Cl)cc1,inhibition,"Thailand/16681/1984, Concentration 49.5 uM, Number of replicates 2.0, Standard deviation 0.030615470758313425 %",98.6%
same,inhibition,"Thailand/16681/1984, Concentration 99.01 uM, Number of replicates 2.0, Standard deviation 0.03013533386007732 %",99.7%
same,inhibition,"Thailand/16681/1984, Concentration 198.0 uM, Number of replicates 2.0, Standard deviation 0.00477978979592347 %",98.7%
CNC(=O)c1nccnc1NS(=O)(=O)c1ccc(Oc2ccccc2Cl)cc1,inhibition,"Thailand/16681/1984, Concentration 49.5 uM, Number of replicates 2.0, Standard deviation 1.5095148361141704 %",0.146%
same,inhibition,"Thailand/16681/1984, Concentration 99.01 uM, Number of replicates 2.0, Standard deviation 1.499470483470751 %",2.7%
same,inhibition,"Thailand/16681/1984, Concentration 198.0 uM, Number of replicates 2.0, Standard deviation 0.45486328764545614 %",7.74%
CNC(=O)c1cn(S(=O)(=O)c2ccc(Oc3ccccc3Cl)cc2)c2ccc(Cl)cc12,inhibition,"Thailand/16681/1984, Concentration 49.5 uM, Number of replicates 2.0, Standard deviation 1.1380993582408887 %",0.625%
same,inhibition,"Thailand/16681/1984, Concentration 99.01 uM, Number of replicates 2.0, Standard deviation 1.0406365412270837 %",4.48%
same,inhibition,"Thailand/16681/1984, Concentration 198.0 uM, Number of replicates 2.0, Standard deviation 0.5161930213749926 %",12.8%
CNC(=O)c1cc(Cl)cc(OC)c1NS(=O)(=O)c1ccc(Oc2ccccc2Cl)cc1,inhibition,"Thailand/16681/1984, Concentration 49.5 uM, Number of replicates 2.0, Standard deviation 0.8103097460864452 %",1.45%
same,inhibition,"Thailand/16681/1984, Concentration 99.01 uM, Number of replicates 2.0, Standard deviation 1.6946405270728757 %",1.53%
same,inhibition,"Thailand/16681/1984, Concentration 198.0 uM, Number of replicates 2.0, Standard deviation 1.1024722794831296 %",-0.559%
CN1CCN(c2ccc(CCNc3ccccc3F)cc2)CC1,inhibition,"Thailand/16681/1984, Concentration 49.5 uM, Number of replicates 2.0, Standard deviation 1.1725472419342977 %",-4.52%
same,inhibition,"Thailand/16681/1984, Concentration 99.01 uM, Number of replicates 2.0, Standard deviation 1.0151129155310683 %",-3.89%
same,inhibition,"Thailand/16681/1984, Concentration 198.0 uM, Number of replicates 2.0, Standard deviation 0.9851713728804441 %",-1.99%
CNS(=O)(=O)c1ccc(CNCc2ccc(N3CCN(C)CC3)cc2)cc1,inhibition,"Thailand/16681/1984, Concentration 49.5 uM, Number of replicates 2.0, Standard deviation 0.2679515396874046 %",-1.41%
same,inhibition,"Thailand/16681/1984, Concentration 99.01 uM, Number of replicates 2.0, Standard deviation 0.0046358372348345115 %",-0.423%
same,inhibition,"Thailand/16681/1984, Concentration 198.0 uM, Number of replicates 2.0, Standard deviation 1.744466130987394 %",0.949%
CC(C)(C)OC(=O)N1CCOC[C@H]1CNCc1nnc2ccccn12,inhibition,"Thailand/16681/1984, Concentration 49.5 uM, Number of replicates 2.0, Standard deviation 3.6636813935617547 %",-2.66%
same,inhibition,"Thailand/16681/1984, Concentration 99.01 uM, Number of replicates 2.0, Standard deviation 2.060655687099608 %",-2.48%
same,inhibition,"Thailand/16681/1984, Concentration 198.0 uM, Number of replicates 2.0, Standard deviation 3.020799081222525 %",-1.72%
CC(C)Cn1cccc(C(=O)Nc2ccncc2)c1=O,inhibition,"Thailand/16681/1984, Concentration 49.5 uM, Number of replicates 2.0, Standard deviation 1.6949837288603 %",4.6%
same,inhibition,"Thailand/16681/1984, Concentration 99.01 uM, Number of replicates 2.0, Standard deviation 0.80587134576346 %",8.75%
same,inhibition,"Thailand/16681/1984, Concentration 198.0 uM, Number of replicates 2.0, Standard deviation 0.4281674737986559 %",16%
Cc1cc(CO)c2cccc(Cc3ccccc3NC(=O)Cc3csc(Cc4ccccc4)n3)c2n1,inhibition,"Thailand/16681/1984, Concentration 49.95 uM, Number of replicates 2.0, Standard deviation 1.2441700790071646 %",-0.54%
same,inhibition,"Thailand/16681/1984, Concentration 99.9 uM, Number of replicates 2.0, Standard deviation 1.3300226430755788 %",0.901%
O=Cc1ccc(N2CCC(C(=O)N3CCC(O)(c4ccc(Br)cc4)CC3)CC2)cc1,inhibition,[1],14.6%
O=Cc1ccc(N2CCC(C(=O)NCc3cccc([N+](=O)[O-])c3)CC2)cc1,inhibition,[1],11%
NC(=O)c1ccc(Cl)c(NC(=O)C2CCN(c3ccc(C=O)cc3)CC2)c1,inhibition,[1],13.8%
Cc1cc(CO)c2cccc(Cc3cccc(NC(=O)Cc4cccc(CN)c4)c3)c2n1,inhibition,"Thailand/16681/1984, Concentration 49.95 uM, Number of replicates 2.0, Standard deviation 1.5571170041089204 %",9.22%
same,inhibition,"Thailand/16681/1984, Concentration 99.9 uM, Number of replicates 2.0, Standard deviation 3.140543082582705 %",20.8%
NCc1cccc(NC(=O)[C@@H](NC(=O)OCc2ccccc2)C(C2CCC2)C2CCC2)c1,inhibition,"Thailand/16681/1984, Concentration 49.5 uM, Number of replicates 2.0, Standard deviation 1.0931409988329541 %",0.575%
same,inhibition,"Thailand/16681/1984, Concentration 99.01 uM, Number of replicates 2.0, Standard deviation 7.259842534821406 %",21.9%
same,inhibition,"Thailand/16681/1984, Concentration 198.0 uM, Number of replicates 2.0, Standard deviation 0.026391345013157583 %",99.8%
CC(C)(C)[C@@H](NC(=O)OCc1ccccc1)C(=O)Nc1cccc(CN)c1,inhibition,"Thailand/16681/1984, Concentration 49.5 uM, Number of replicates 2.0, Standard deviation 1.83793572376561 %",-6.76%
same,inhibition,"Thailand/16681/1984, Concentration 99.01 uM, Number of replicates 2.0, Standard deviation 1.8206757463634287 %",-7.66%
same,inhibition,"Thailand/16681/1984, Concentration 198.0 uM, Number of replicates 2.0, Standard deviation 1.2664180516369132 %",-8.05%
CC(C)C[C@@H](NC(=O)OCc1ccccc1)C(=O)Nc1cccc(CN)c1,inhibition,"Thailand/16681/1984, Concentration 49.5 uM, Number of replicates 2.0, Standard deviation 3.1792600205617827 %",-4.42%
same,inhibition,"Thailand/16681/1984, Concentration 99.01 uM, Number of replicates 2.0, Standard deviation 3.3347078817009965 %",-3.69%
same,inhibition,"Thailand/16681/1984, Concentration 198.0 uM, Number of replicates 2.0, Standard deviation 3.065424880922284 %",-2.71%
NCc1cccc(NC(=O)[C@@H](NC(=O)OCc2ccccc2)C2CCCCC2)c1,inhibition,"Thailand/16681/1984, Concentration 49.5 uM, Number of replicates 2.0, Standard deviation 3.75421470496627 %",-3.1%
same,inhibition,"Thailand/16681/1984, Concentration 99.01 uM, Number of replicates 2.0, Standard deviation 3.4431804249233626 %",-1.76%
same,inhibition,"Thailand/16681/1984, Concentration 198.0 uM, Number of replicates 2.0, Standard deviation 6.458747607105988 %",79.9%
NCc1cccc(NC(=O)[C@@H](CO)NC(=O)OCc2ccccc2)c1,inhibition,"Thailand/16681/1984, Concentration 49.5 uM, Number of replicates 2.0, Standard deviation 0.4735169770341957 %",-3.34%
same,inhibition,"Thailand/16681/1984, Concentration 99.01 uM, Number of replicates 2.0, Standard deviation 2.1222171442022573 %",-3.24%
same,inhibition,"Thailand/16681/1984, Concentration 198.0 uM, Number of replicates 2.0, Standard deviation 1.1527028197814282 %",-3.94%
